# Measured values taken from PubChem BioAssay (NCATS).
# Inconclusive results are not listed. Activity calls are given as the source filed them. The call rests on the fitted dose curve; in most records, active means well fitted curve in the direction sought with a large enough effect; inconclusive means small, poorly fitted or top-dose-only effect, or another doubt; inactive means no such curve, though single readings can be large; an effect the other way counts as inactive or inconclusive. Positions of bridges follow the written chain, without caps; N, C: chain ends. Non-standard residues stand in square brackets, D forms with d. Residues, ends and D or L forms follow the SMILES beside them. ξ: configuration not given here. *: point of attachment. Octanoyl(6-Me) = CCC(C)CCCCC(=O)*; ξThr(3R) = C[C@@H](O)C(N)C(=O)O; dDab = NCC[C@@H](N)C(=O)O; Dab = NCC[C@H](N)C(=O)O
# Assay: Quantitative High-Throughput drug screen in 47 multiple myeloma cell lines against the NCATS MIPE library collection: NCIH929_DSMZ cell viability assay (AID 1918978); further: potency means the concentration at half of the fitted maximal effect
# Conditions: NCI-H929 myeloma viability, CellTiter-Glo ATP, 48 h; series mostly up to 45.8 µM; viability, % of control: at the top concentration
# How it was run: (§1)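 Inhibition of viability over 48 h was scored by ATP content (CellTiter-Glo) in 500-cell wells. Zero and full viability were defined by media-only and DMSO-only wells.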
# Further: nearly all actives have a fitted effect of over 35% in size.
SMILES,"viability, % of control",Potency
C[C@@H]1[C@H](C)CC[C@]2(C(=O)O)CC[C@]3(C)C(=CC[C@@H]4[C@@]5(C)C[C@@H](O)[C@H](O)[C@@](C)(CO)[C@H]5CC[C@]43C)[C@@H]12,103% (inactive),–
CC(=CC(=O)Nc1ccccc1C(=O)O)c1ccc2ccccc2c1,–,7430 nM (active)
CCOC(=O)C=C[C@H](C[C@@H]1CCNC1=O)NC(=O)[C@@H](CC(=O)[C@@H](NC(=O)c1cc(C)on1)C(C)C)Cc1ccc(F)cc1,115% (inactive),–
C[C@H](CCC(=O)O)[C@H]1CCC2C3C[C@H](O)[C@@H]4C[C@H](O)CC[C@]4(C)C3CC[C@@]21C (some centres not stated),92.5% (inactive),–
O=C1c2cccc(O)c2C(=O)c2c(O)cc(CO)cc21,95.7% (inactive),–
CC(C)(O)CC[C@@H](O)[C@](C)(O)[C@H]1CC[C@@]2(O)C3=CC(=O)[C@@H]4C[C@@H](O)[C@@H](O)C[C@]4(C)[C@@H]3CC[C@]12C,101% (inactive),–
COC(=O)[C@@H]1[C@H]2C[C@@H]3c4[nH]c5ccccc5c4CCN3C[C@@H]2CC[C@@H]1O,112% (inactive),–
COC(=O)[C@@H]1CC2=CC(=O)CC[C@]2(C)[C@@]23O[C@@H]2C[C@@]2(C)[C@H](CC[C@@]24CCC(=O)O4)[C@@H]13,99.3% (inactive),–
CN1C(C(=O)Nc2ccccn2)=C(O)c2sc(Cl)cc2S1(=O)=O,–,1660 nM (active)
CCN1CCN(C(=O)N[C@H](C(=O)N[C@@H]2C(=O)N3C(C(=O)O)=C(CSc4nnnn4C)CS[C@@H]23)c2ccc(O)cc2)C(=O)C1=O,122% [at 15.3 µM] (inactive),–
CN[C@H](CC(C)C)C(=O)N[C@H]1C(=O)N[C@@H](CC(N)=O)C(=O)N[C@@H]2C(=O)N[C@H]3C(=O)N[C@H](C(=O)N[C@H](C(=O)O)c4cc(O)cc(O)c4-c4cc3ccc4O)[C@H](O)c3ccc(c(Cl)c3)Oc3cc2cc(c3O[C@@H]2O[C@H](CO)[C@@H](O)[C@H](O)[C@@H]2O[C@H]2C[C@](C)(N)[C@H](O)[C@H](C)O2)Oc2ccc(cc2Cl)[C@H]1O,103% (inactive),–
O=[N+]([O-])c1cn2c(n1)OC[C@@H](OCc1ccc(OC(F)(F)F)cc1)C2,111% (inactive),–
C[C@]12CCC(=O)C=C1[C@@H]1CC1[C@H]1[C@H]3[C@@H]4C[C@H]4[C@@]4(CCC(=O)O4)[C@@]3(C)CC[C@H]12 (some centres not stated),119% (inactive),–
CCC[C@H]1C[C@H](C(=O)N[C@@H]([C@@H]2O[C@@H](SC)[C@@H](O)[C@@H](O)[C@@H]2O)[C@H](C)Cl)N(C)C1,103% (inactive),–
CC(=O)N1CCN(c2ccc(OCc3nn(C)c(C)c3-c3cccc4c(CCCOc5cccc6ccccc56)c(C(=O)O)n(Cc5cccnc5)c34)cc2)CC1,–,33.2 nM (active)

# Assay: Quantitative High-Throughput drug screen in 47 multiple myeloma cell lines against the NCATS MIPE library collection: OCIMY1_PLB cell viability assay (AID 1918979);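 further: 100% = DMSO-only wells and 0% = cell-free media-only wells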
# Conditions: OCI-MY1 myeloma viability, CellTiter-Glo ATP, 48 h; series mostly up to 45.8 µM; viability: at the top concentration
# How it was run: as §1
row,SMILES,viability
1,CC[C@H]1OC(=O)[C@H](C)[C@@H](O[C@H]2C[C@@](C)(OC)[C@@H](O)[C@H](C)O2)[C@H](C)[C@@H](O[C@@H]2O[C@H](C)C[C@H](N(C)C)[C@@H]2O)[C@](C)(OC)C[C@@H](C)C(=O)[C@H](C)[C@@H](O)[C@]1(C)O,95.8% (inactive)
2,O=C(c1ccc(F)cc1)N1CCC[C@H](c2nc(-c3ccc(F)cc3)no2)C1,99.9% (inactive)
3,O=C1NC(O)CCN1[C@@H]1O[C@H](CO)[C@H](O)[C@H]1O (some centres not stated),101% (inactive)
4,N[C@H]1CN(c2c(F)cc3c(=O)c(C(=O)O)cn(C4C[C@@H]4F)c3c2Cl)CC12CC2 (some centres not stated),115% (inactive)
5,C=C(C)[C@@H]1CC[C@]2(C(=O)O)CC[C@]3(C)[C@H](CC[C@@H]4[C@@]5(C)CC[C@H](O)C(C)(C)[C@@H]5CC[C@]43C)[C@@H]12,118% (inactive)
6,C[C@H](O)[C@@H]1C(=O)N2C(C(=O)O)=C(S[C@@H]3CN[C@H](CNS(N)(=O)=O)C3)[C@@H](C)[C@@H]12,108% (inactive)
7,Cn1cnc2c(F)c(Nc3ccc(Br)cc3F)c(C(=O)NOCCO)cc21,84.7% (inactive)
8,CC[C@H]1OC(=O)[C@H](C)[C@@H](O[C@H]2C[C@@](C)(OC)[C@@H](O)[C@H](C)O2)[C@H](C)[C@@H](O[C@@H]2O[C@@H](C)C[C@H](N(C)C)[C@@H]2O)[C@](C)(O)C[C@@H](C)C(=O)[C@H](C)[C@@H](O)[C@]1(C)O,116% (inactive)
9,C[C@@H]1[C@H](C)CC[C@]2(C(=O)O)CC[C@]3(C)C(=CC[C@@H]4[C@@]5(C)C[C@@H](O)[C@H](O)[C@@](C)(CO)[C@H]5CC[C@]43C)[C@@H]12,123% (inactive)
10,CC(Oc1ccc(O)cc1)(P(=O)(O)O)P(=O)(O)O,105% (inactive)
11,CC(=CC(=O)Nc1ccccc1C(=O)O)c1ccc2ccccc2c1,154% (inactive)
12,O=C(Nc1ccc(Oc2ccnc3[nH]ccc23)c(F)c1)c1cccn(-c2ccc(F)cc2)c1=O,104% (inactive)
13,CCOC(=O)C=C[C@H](C[C@@H]1CCNC1=O)NC(=O)[C@@H](CC(=O)[C@@H](NC(=O)c1cc(C)on1)C(C)C)Cc1ccc(F)cc1,117% (inactive)
14,CCC(C)CCCCC(=O)N[C@@H](CCN)C(=O)NC(C(=O)N[C@H](CCN)C(=O)N[C@@H]1CCNC(=O)C([C@@H](C)O)NC(=O)[C@@H](CCN)NC(=O)[C@@H](CCN)NC(=O)[C@@H](CC(C)C)NC(=O)[C@H](Cc2ccccc2)NC(=O)[C@H](CCN)NC1=O)[C@@H](C)O (stereo partly drawn) ({Octanoyl(6-Me)}-[Dab][ξThr(3R)][dDab][dDab][Dab]F[dL][dDab][dDab][ξThr(3R)]; lactam 4-C),119% (inactive)
15,O=C(O)CCCCCC(=O)NN=C1CCCC1,125% (inactive)
16,C[C@H](CCC(=O)O)[C@H]1CCC2C3C[C@H](O)[C@@H]4C[C@H](O)CC[C@]4(C)C3CC[C@@]21C (some centres not stated),113% (inactive)
17,O=C1c2cccc(O)c2C(=O)c2c(O)cc(CO)cc21,109% (inactive)
18,CC(C)(O)CC[C@@H](O)[C@](C)(O)[C@H]1CC[C@@]2(O)C3=CC(=O)[C@@H]4C[C@@H](O)[C@@H](O)C[C@]4(C)[C@@H]3CC[C@]12C,114% (inactive)
19,CN1[C@H]2CC(OC(=O)[C@@H](CO)c3ccccc3)C[C@H]1[C@H]1O[C@H]12 (some centres not stated),113% [at 23.2 µM] (inactive)
20,COC(=O)[C@@H]1CC2=CC(=O)CC[C@]2(C)[C@@]23O[C@@H]2C[C@@]2(C)[C@H](CC[C@@]24CCC(=O)O4)[C@@H]13,108% (inactive)
21,CN1C(C(=O)Nc2ccccn2)=C(O)c2sc(Cl)cc2S1(=O)=O,132% (inactive)
22,CCN1CCN(C(=O)N[C@H](C(=O)N[C@@H]2C(=O)N3C(C(=O)O)=C(CSc4nnnn4C)CS[C@@H]23)c2ccc(O)cc2)C(=O)C1=O,111% [at 15.3 µM] (inactive)
23,CN[C@H](CC(C)C)C(=O)N[C@H]1C(=O)N[C@@H](CC(N)=O)C(=O)N[C@@H]2C(=O)N[C@H]3C(=O)N[C@H](C(=O)N[C@H](C(=O)O)c4cc(O)cc(O)c4-c4cc3ccc4O)[C@H](O)c3ccc(c(Cl)c3)Oc3cc2cc(c3O[C@@H]2O[C@H](CO)[C@@H](O)[C@H](O)[C@@H]2O[C@H]2C[C@](C)(N)[C@H](O)[C@H](C)O2)Oc2ccc(cc2Cl)[C@H]1O,120% (inactive)
24,C[C@H](NC(=O)[C@@H](O)c1cc(F)cc(F)c1)C(=O)N[C@@H]1C(=O)N(C)c2ccccc2-c2ccccc21,108% (inactive)
25,O=[N+]([O-])c1cn2c(n1)OC[C@@H](OCc1ccc(OC(F)(F)F)cc1)C2,96.5% (inactive)
26,C[C@]12CCC(=O)C=C1[C@@H]1CC1[C@H]1[C@H]3[C@@H]4C[C@H]4[C@@]4(CCC(=O)O4)[C@@]3(C)CC[C@H]12 (some centres not stated),107% (inactive)
27,CCC[C@H]1C[C@H](C(=O)N[C@@H]([C@@H]2O[C@@H](SC)[C@@H](O)[C@@H](O)[C@@H]2O)[C@H](C)Cl)N(C)C1,107% (inactive)
